Rows were chosen to be rich in hits. Some 7.3% of all compounds tested hit in one or more screens of this group.
AmpC no deterg: inhibitors of E. coli AmpC beta-lactamase without detergent | AmpC nitrocefin hydrolysis, absorbance 480 nm, 0.0001% Triton | Potency, µM (top dose mostly 57.1 µM), for the others: top-dose activity change, negative = inhibition, actives largely listed as inhibitors | 0.52% of 330,000 active;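 also: potency is read from the fitted curve at half-maximal effect; plate controls were no compound for no effect and no enzyme for full effect; nearly all actives have a fitted effect of over 20% in size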
Target sequence (P00811 whole entry, looked up): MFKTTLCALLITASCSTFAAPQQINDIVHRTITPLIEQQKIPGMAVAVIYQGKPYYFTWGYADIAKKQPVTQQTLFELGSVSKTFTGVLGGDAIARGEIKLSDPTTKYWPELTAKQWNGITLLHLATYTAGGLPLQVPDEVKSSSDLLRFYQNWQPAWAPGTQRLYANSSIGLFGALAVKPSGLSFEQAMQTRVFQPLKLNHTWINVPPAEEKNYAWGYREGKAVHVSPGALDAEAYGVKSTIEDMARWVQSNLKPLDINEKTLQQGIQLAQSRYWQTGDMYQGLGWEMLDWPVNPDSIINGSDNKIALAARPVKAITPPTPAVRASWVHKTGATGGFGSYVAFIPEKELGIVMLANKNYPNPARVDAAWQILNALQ
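AmpC (5.3 nM in the dispensed reagent) in 20 mM phosphate pH 7.0 with 0.01% (detergent screen) or 0.0001% Triton X-100 was preincubated with compounds for 15 min at room temperature. Nitrocefin was then added from an 800 uM solution, and hydrolysis was followed at 480 nm.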
HCV inh: HCV inhibition. Huh7.5.1 HCVcc-Cre infection, luciferase reporter, 44 h. Potency, µM (titrated, usually from 41.8 µM), without a hit: at the top dose activity change, negative = inhibition, hits mostly inhibitors. 3.4% of 340,000 active. AID 651820; also: potency is read from the fitted curve at half-maximal effect
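Antiviral activity was scored by luciferase reporter output from cells infected with HCVcc-Cre (~0.5 moi) in presence of compound, 44 h infection period, cells seeded 1,000/well 4 h prior.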
FMDV inh: blocks foot and mouth disease virus | 1.2% of 410,000 active | AID 1159524 | Potency, µM (top dose mostly 57.9 µM), for inactives: top-dose activity change, negative = inhibition, actives largely listed as inhibitors | FMDV antiviral cell-based qHTS; calls by dose curve; tested in HEK293T cells; also: read-out not given here; potency is read from the fitted curve at half-maximal effect; nearly all actives have a fitted effect of over 45% in size
AmpC detergent: inhibitors of E. coli AmpC beta-lactamase with detergent. P00811. AmpC hydrolysis of nitrocefin, absorbance 480 nm, 0.01% Triton. Potency, µM (highest dose often 114 µM), without a hit: top-dose activity change, negative = inhibition, actives largely listed as inhibitors. 0.041% of 370,000 active;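 also: potency is read from the fitted curve at half-maximal effect; 0% = no-compound wells and -100% = no-enzyme wells; nearly all actives have a fitted effect of over 25% in size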
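AmpC (5.3 nM in the dispensed reagent) in 20 mM phosphate pH 7.0 with 0.01% (detergent screen) or 0.0001% Triton X-100 was preincubated with compounds for 15 min at room temperature. Nitrocefin was then added from an 800 uM solution, and hydrolysis was followed at 480 nm.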
HCMV antiviral: inhibitors of human cytomegalovirus | AID 1259415 | activity change, negative = inhibition, % at 57.5 µM | 4.5% of 410,000 active | HFF cells, HCMV-luciferase reporter, 72 h; hits give low values; in the data active = activity change below about -60%; inconclusive = no clear call, values can overlap the other calls; inactive = above about -39%
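Screen run at 2 compound doses on HFFs infected with reporter HCMV, MOI 1 PFU/cell. Luciferase activity from cell lysates at 72 h post infection gave inhibition relative to buffer-only and Salinomycin wells.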
The depositor's hits bear a star; ? = inconclusive; · = not tested or not shown; [ ] = another dose, or the depositor's remark. Unless noted, calls follow the shape of the dose curve; as a rule, active = well fitted curve in the direction sought with a large enough effect; inconclusive = small, poorly fitted or top-dose-only effect, or another doubt; inactive = no such curve, though single readings can be large; an effect the other way counts as inactive or inconclusive. Unless noted, % is scaled to controls: 0 for no effect and ±100 for the full control effect.

SMILES | AmpC no deterg | HCV inh | FMDV inh | AmpC detergent | HCMV antiviral
O=C(Cc1ccccc1)Nc1scc(-c2ccccc2)c1C(=O)N1CCOCC1 | 0.9% | -25.4% | 14.0% | 1.0% | ·
O=C(Cn1c(-c2cccs2)cc2ccccc21)N1CCN(c2ccc(F)cc2)CC1 | · | · | -20.2% | 14.7% | 9.1
CCOc1ccc(OCC)c(NC(=O)CN2CCN(c3cccc(C)c3)CC2)c1 | 20.7% | ? | ? | -8.2% | -3.4
O=C(N/N=C/c1c[nH]c2ccccc12)c1cc(-c2ccc3ccccc3c2)n[nH]1 | -13.2% | 10µM* | -22.2% | 6.5% | -18.5
CCN(Cc1ccccc1)C(=O)COC(=O)[C@@H]1CCCN1C(=O)c1cccs1 | 11.1% | -10.6% | -13.0% | · | -7.3
Cn1nc(C(F)(F)F)c(/C=N/OC(=O)c2ccccc2Cl)c1SCc1ccccc1Cl | -7.4% | ? | -25.0% | -0.1% | ?
COc1cc2c(cc1OC)CN(c1nc(-c3cccnc3)nc3ccccc13)CC2 | 107.6% | 14.1µM* | 15.8µM* | 5.6% | -35.9
Cc1ccc(S(=O)(=O)Nc2ccc(S(=O)(=O)Nc3nccs3)cc2)c([N+](=O)[O-])c1 | -47.2% | 13.8% | 21.9% | ? | 52.1
Cc1cc(C(=O)OCC(=O)Nc2cc(S(=O)(=O)N(C)C)ccc2C)c2ccccc2n1 | 39.7% | 19.7% | 15.8µM* | -9.1% | -21.0
O=C(/C=C/NNC(=O)c1ccccc1)c1ccccc1 | -36.7% | ? | 10.7% | -13.3% | -15.8
Cc1cccc(NC(=S)N2CCN(S(=O)(=O)c3cccc(F)c3)CC2)c1 | -47.6% | 6.31µM* | 2.1% | -9.2% | -14.5
COc1cc(-c2n[nH]c3ccnc(-c4ccccc4)c23)cc(OC)c1OC | · | · | · | · | -8.3
CCCOc1ccc(C(=O)NNC(=S)NC(=O)c2cc(-c3ccccc3)nc3ccccc23)cc1 | 4.47µM* | -15.7% | -0.8% | -12.7% | 4.8
COc1ccc(NS(=O)(=O)c2cc(OC)ccc2OC)cc1 | · | -17.6% | 69.6% | · | -16.7
Cc1nn2c(N3CCOCC3)cc(C(C)C)nc2c1-c1ccccc1 | -4.6% | ? | -27.4% | 5.4% | -31.4
O=C(c1ccc(S(=O)(=O)NCc2ccco2)cc1)N1CCN(Cc2ccccc2)CC1 | 25.3% | ? | -15.9% | 2.7% | -34.4
Cc1oc(-c2cccc(NC(=O)c3ccccn3)c2)nc1CNC(=O)C#Cc1ccccc1 | · | · | 15.8% | · | ·
C=CC(C)(C)c1c(O)c(CC=C(C)C)c(O)c2c(=O)c3ccc(O)c(O)c3oc12 | · | 11.2µM* | ? | · | ·
CCN(CC)c1ccc(/C=C(/C#N)c2nc3ccc(C)cc3[nH]2)c(OC(C)C)c1 | -28.2% | 2.82µM* | 7.4% | -5.5% | ?
COc1ccc(-n2cccc2C=O)cc1 | -13.7% | 3.1% | -3.6% | -11.4% | 11.6
Cn1cc(/C=N/NC(=O)c2cccc([N+](=O)[O-])c2)c2ccccc21 | -19.2% | 10µM* | 1.1% | -2.2% | -22.5
O=C(c1ccccc1)c1ccccc1N/C=C/c1nnnn1-c1ccccc1 | -36.1% | 6.31µM* | 8.9% | -2.8% | ?
CCCc1cc(C(=O)Nc2cccc3ccccc23)n(C)n1 | -0.6% | -13.8% | -19.1% | ? | ?
COc1cccc(-c2nc(N3CCCC3)c3ccccc3n2)c1O | 1.2% | 5.01µM* | -11.2% | -6.2% | 22.4
COc1ccc(C(=O)N2CCc3cc(OC)c(OC)cc3C2COc2ccc3c(C)cc(=O)oc3c2)c(OC)c1 (stereo not given) | · | · | 0.0% | 4.4% | 13.1
SMILES | AmpC no deterg | HCV inh | FMDV inh | AmpC detergent | HCMV antiviral
CN(Cc1ccccc1)c1ccc2cc(S(=O)(=O)N3CCCCC3)ccc2n1 | · | · | -14.2% | 1.6% | 2.9
CC(=O)OC(C)(C)/C=C/C(=O)[C@](C)(O)C1[C@H](O)C[C@@]2(C)C3CC=C4C(C=C(O[C@@H]5O[C@H](CO)[C@@H](O)[C@H](O)[C@H]5O)C(=O)C4(C)C)[C@]3(C)C(=O)C[C@]12C (stereo not given in full) | 155.4% | -47.6%[8.37 µM] | 0.0% | · | -86.4*
Cc1cc2nc(N3C(=O)CNC3=S)sc2cc1C | -49.9% | 26.0% | -65.0% | -6.2% | 106.8
O=[N+]([O-])c1ccc(-n2nnnc2-c2ccccc2)c([N+](=O)[O-])c1 | -7.2% | 35.5µM* | 31.6µM* | -8.2% | -97.8*
CC(C)[C@H](NC(=O)OC(C)(C)C)c1nnc(S(=O)(=O)Cc2c(F)cccc2Cl)o1 | 2.51µM* | ? | 35.5µM* | 2µM* | -76.2*
CCN(CC)S(=O)(=O)c1ccc(/C=C/C(=O)Nc2ccc(F)cc2F)cc1 | -15.0% | ? | ? | ? | -68.6*
CCCC1CC(CCc2ccccc2)OS(=O)(=O)N1 (stereo not given) | -29.4% | 42.7% | 95.6% | ? | -21.8
Cc1ccc(C)c(S(=O)(=O)N2CCN(C(=O)c3ccccc3Cc3ccccc3)CC2)c1 | 29.9% | ? | ? | -17.6% | -17.5
CC1=C(C(=O)Nc2ccc(F)cc2F)C2(CCCCCC2)OC1=O | · | · | -2.2% | 1.2% | ?
COc1ccc(NC(=O)c2cc(S(=O)(=O)N3CCCC3)oc2C)cc1 | 1.8% | -14.3% | 7.7% | -2.8% | -64.9*
FC(F)(F)c1ccccc1NC(=S)Nc1cccc(Cl)c1 | -7.6%[2.29 µM] | 24.3% | -12.0% | -0.8% | -75.7*
c1ccc(CCCCc2ccncc2)cc1 | · | 6.7% | -11.4% | · | -63.0*
Cc1[nH]c2ccccc2c1/C=N/Nc1nncn1N | -11.5% | -29.1% | 58.8% | 4.7% | -63.9*
Cn1c(=O)n(C)c2cc([N+](=O)[O-])c(N3CCN(S(=O)(=O)c4ccc(C(C)(C)C)cc4)CC3)cc21 | -12.8% | 14.1µM* | · | -13.8% | -94.4*
COc1ccc(N2CCN(CCCNC(=O)c3ccc4nc(Cc5ccccc5)oc4c3)CC2)cc1 | · | · | 25.1µM* | 18.4% | -60.4*
CCOC(=O)N1CCC(Nc2c(NCCCN(CC)CC)c(=O)c2=O)CC1 | -18.1% | 17.5% | -0.7% | -10.4% | -29.5
COc1ccc2cc([C@@H](C#N)C3CCCC3)ccc2c1 | · | · | · | · | 0.8
C=C(C)COc1ccc(-c2ncncc2-c2ccccc2OC)c(O)c1 | -8.1% | ? | ? | ? | -69.4*
Cc1ccc(Cc2cnc(NC(=O)c3ccco3)s2)cc1 | -12.5% | ? | · | 2.0% | 0.5
CCCS(=O)(=O)Nc1cc(-c2cn3cccc(C)c3n2)ccc1C | · | · | 0.0% | -2.4% | 75.0
COc1ccc(Cl)cc1NC(=O)CCCn1c(=O)c2cccn2c2cccnc21 | · | · | -16.9% | -1.0% | -6.4
CCC1=C(c2ccc(C)cc2)S(=O)(=O)N=C1N1CCC(C(=O)NCCc2ccc(Cl)cc2)CC1 | · | · | -17.3% | 27.9% | -86.5*
O=C(COc1ccc2c(c1)oc(=O)c1ccccc12)NC(Cc1ccc(Cl)cc1)C(=O)O (stereo not given) | -2.4% | 20.6% | -16.5% | -11.1% | -31.6
CC(=NNc1nc2ccccc2s1)c1ncccn1 | · | ? | -15.8% | · | -97.3*
COc1cccc(CN(CC(=O)NC2CCCCC2)C(=O)c2csnn2)c1 | 8.8% | -5.2% | -6.9% | 3.0% | ?
COCCNC(=O)C(c1ccc(C)o1)N(C(=O)c1snc(C(N)=O)c1N)c1cc(C)cc(C)c1 (stereo not given) | 141.6% | -9.5% | · | ? | -78.5*
